This passage reports Potency results from PubChem BioAssay (NCATS).

The structures appear in SMILES notation. Results filed as inconclusive are left out. Where a call stands in place of a potency, no number is given. Active and inactive are the calls of the source. Calls follow the shape of the dose curve; as a rule, active = well fitted curve in the direction sought with a large enough effect in the repeat runs; inconclusive = weak or mixed curves; inactive = no such curve, though single readings can be large; an effect the other way counts as inactive or inconclusive.

Chain of Cytochrome P450 3A4 (Homo sapiens) (P08684 whole entry, looked up): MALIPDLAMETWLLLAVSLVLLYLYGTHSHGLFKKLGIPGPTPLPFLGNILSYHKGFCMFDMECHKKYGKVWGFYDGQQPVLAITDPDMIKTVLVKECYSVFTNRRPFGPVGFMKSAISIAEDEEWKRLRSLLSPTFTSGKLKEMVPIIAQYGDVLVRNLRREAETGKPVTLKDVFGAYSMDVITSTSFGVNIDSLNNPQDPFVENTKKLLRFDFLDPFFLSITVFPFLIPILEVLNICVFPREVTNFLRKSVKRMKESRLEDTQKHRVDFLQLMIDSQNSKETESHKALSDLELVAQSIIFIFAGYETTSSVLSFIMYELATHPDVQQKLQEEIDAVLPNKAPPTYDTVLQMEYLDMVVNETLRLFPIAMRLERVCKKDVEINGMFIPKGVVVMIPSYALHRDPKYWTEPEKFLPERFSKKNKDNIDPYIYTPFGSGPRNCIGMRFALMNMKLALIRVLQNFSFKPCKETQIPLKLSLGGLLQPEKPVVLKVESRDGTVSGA
Chain of Cytochrome P450 2D6 (Homo sapiens) (P10635 whole entry, looked up): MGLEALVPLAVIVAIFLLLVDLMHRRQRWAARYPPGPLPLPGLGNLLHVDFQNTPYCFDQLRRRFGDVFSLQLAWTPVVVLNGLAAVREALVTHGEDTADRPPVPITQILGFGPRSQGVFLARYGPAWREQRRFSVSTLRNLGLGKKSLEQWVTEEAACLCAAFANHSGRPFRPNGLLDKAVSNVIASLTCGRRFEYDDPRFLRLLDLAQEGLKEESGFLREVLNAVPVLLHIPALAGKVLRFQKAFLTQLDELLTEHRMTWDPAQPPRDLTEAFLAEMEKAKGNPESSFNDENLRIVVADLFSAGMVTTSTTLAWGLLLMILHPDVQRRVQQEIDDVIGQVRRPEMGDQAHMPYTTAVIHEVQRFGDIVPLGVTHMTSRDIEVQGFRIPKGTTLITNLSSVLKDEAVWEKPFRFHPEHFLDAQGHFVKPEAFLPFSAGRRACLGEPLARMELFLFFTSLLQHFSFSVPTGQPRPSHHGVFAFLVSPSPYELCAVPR
Chain of Cytochrome P450 2C9 (Homo sapiens) (P11712 whole entry, looked up): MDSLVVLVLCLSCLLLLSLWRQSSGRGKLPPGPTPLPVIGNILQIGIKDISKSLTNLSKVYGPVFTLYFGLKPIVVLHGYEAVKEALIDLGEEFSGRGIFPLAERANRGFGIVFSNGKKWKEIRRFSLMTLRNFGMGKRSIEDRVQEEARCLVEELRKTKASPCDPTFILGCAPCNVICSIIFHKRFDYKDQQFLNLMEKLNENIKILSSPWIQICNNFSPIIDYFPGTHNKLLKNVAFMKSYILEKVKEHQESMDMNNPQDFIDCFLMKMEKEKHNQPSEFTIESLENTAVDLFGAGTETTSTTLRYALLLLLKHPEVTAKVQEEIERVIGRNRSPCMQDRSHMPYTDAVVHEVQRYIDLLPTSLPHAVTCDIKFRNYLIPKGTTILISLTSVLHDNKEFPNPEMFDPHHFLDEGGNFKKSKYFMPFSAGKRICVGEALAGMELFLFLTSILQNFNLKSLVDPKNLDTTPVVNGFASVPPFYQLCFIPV

One assay has as its target Cytochrome P450 2D6 (Homo sapiens) (UniProt P10635). As to the kind of experiment: Cytochrome P450 family 2 subfamily D member 6 (CYP2D6) small molecule antagonists: luciferase biochemical (cell-free) qHTS assay (AID 1645840). Also: nearly all actives have a fitted effect of over 55% in size. Also: potency is read from the fitted curve at half-maximal effect. The note with it: P450-Glo CYP2D6 enzyme, luciferin luminescence, 1 h; series mostly up to 57.4 µM. The essentials: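 P450-Glo CYP2D6 system: proluciferin substrate converted by enzyme to luciferin, read by luminescence proportional to activity. Enzyme-substrate mix with compound 10 min at room temperature, then NADPH regeneration 1 h before detection reagent.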
A general note: Quantitative high-throughput screening tests each substance at several concentrations.
On to `CCN1/C(=C/C=C/c2sc3ccccc3[n+]2CC)Sc2ccccc21`, for which the Potency was 2.13 µM (active).

As for `CC(=O)OCC1=C(C(=O)O)N2C(=O)[C@@H](NC(=O)CSc3ccncc3)[C@H]2SC1`, the Potency was 13.8 µM (active).

Regarding `C=CCN1CCc2nc(N)sc2CC1`, the Potency result was “inactive”.

For the molecule `COc1cc(N)c(Cl)cc1C(=O)NC1CCN(Cc2ccccc2)CC1`, the Potency is 0.0219 µM (active).

Turning to `CCN1CCCC(OC(=O)C(c2ccccc2)c2ccccc2)C1` (stereo not given), the Potency was 1.38 µM (active).

Consider `CC(=O)NC(=O)c1ccccc1O`, for which the Potency result is “inactive”.

As for `Cc1nc(-c2ccc(Cl)cc2)oc1COC(C)(C)C(=O)O`, the Potency entry was “inactive”.

As for `O=C1C(CCS(=O)c2ccccc2)C(=O)N(c2ccccc2)N1c1ccccc1` (stereo not given), the Potency result was “inactive”.

On to `CC(C)[N+](C)(C)CC(O)COc1cccc2ccccc12` (stereo not given), for which the Potency is 6.92 µM (active).

For the molecule `CN1CCN(c2c(F)cc3c(=O)c(C(=O)O)cn4c3c2SCC4)CC1`, the Potency entry is “inactive”.

Consider `Nc1nc(-c2ccccc2)c(Br)c(=O)[nH]1`, for which the Potency entry is “inactive”.

Consider `N#C/C(=C1\SCC(c2ccccc2Cl)S1)n1ccnc1` (stereo not given), for which the Potency is 0.275 µM (active).

As for `CO[C@]12C[C@@H](COC(=O)c3cncc(Br)c3)CN(C)[C@@H]1Cc1cn(C)c3cccc2c13`, the Potency is 0.0155 µM (active).

Consider `COc1cc(C(=S)N2CCOCC2)ccc1O`, for which the Potency entry is “inactive”.

As to `CC(C)(C)NCC(O)COc1cccc2c1C[C@H](O)[C@H](O)C2` (stereo not given in full), the Potency entry was “inactive”.

Turning to `CCOC(=O)c1c(N)sc2c1CCN(Cc1ccccc1)C2`, the Potency was 0.0098 µM (active).

As for `CCCCOC(=O)CC(CC(=O)OCCCC)(OC(C)=O)C(=O)OCCCC`, the Potency result is “inactive”.

Regarding `CC(C)Cn1cnc2c1c(=O)n(C)c(=O)n2C`, the Potency entry is “inactive”.

For the molecule `CCOc1cc(OCC)c(C(=O)CCC(=O)O)cc1OCC`, the Potency result is “inactive”.

Regarding `CCc1cc(Cl)c(OC)c(C(=O)NC[C@@H]2CCCN2CC)c1O`, the Potency was 0.219 µM (active).

`CN(CCCN1c2ccccc2CCc2ccccc21)CC(=O)c1ccc(Cl)cc1`: the Potency is 6.09 µM (active).

As for `CC(=C(CCOC(=O)C(C)C)SSC(CCOC(=O)C(C)C)=C(C)N(C=O)Cc1cnc(C)nc1N)N(C=O)Cc1cnc(C)nc1N`, the Potency entry was “inactive”.

As for `NCc1ccccc1Sc1ccccc1CO`, the Potency was 4.9 µM (active).

As for `NC(=O)c1ccccc1O`, the Potency result is “inactive”.

Turning to `COc1cc(O)c(C(=O)c2ccccc2)cc1S(=O)(=O)O`, the Potency entry is “inactive”.

In the case of `O=C1C(=O)c2ccccc2C(O)=C1C1CCC(c2ccc(Cl)cc2)CC1` (stereo not given), the Potency result is “inactive”.

Turning to `NCCNc1cccc2ccccc12`, the Potency was 7.76 µM (active).

For the molecule `COc1ccc(S(=O)(=O)N2c3ccc(Cl)cc3[C@@](O)(c3ccccc3Cl)[C@H]2C(=O)N2CCC[C@@H]2C(N)=O)cc1OC`, the Potency entry was “inactive”.

Regarding `NS(=O)(=O)Cc1noc2ccccc12`, the Potency entry is “inactive”.

For `NC(=O)C1(N2CCCCC2)CCN(CCCC(=O)c2ccc(F)cc2)CC1`, the Potency is 4.36 µM (active).

A further assay has as its target Cytochrome P450 3A4 (Homo sapiens) (UniProt P08684). As to the kind of experiment: Cytochrome P450 family 3 subfamily A member 4 (CYP3A4) small molecule antagonists: luciferase qHTS assay (AID 1645841). Also: nearly all actives have a fitted effect of over 45% in size. The following applies: P450-Glo CYP3A4 enzyme assay, luciferin luminescence; series mostly up to 57.4 µM. The essentials: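 Luminescent CYP3A4 activity readout: compounds plus enzyme-substrate mix 10 min at room temperature, reaction started with NADPH regenerating system for 1 h, stopped with detection reagent, read after 20 min. Ketoconazole served as control.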
As for `Nc1nc(-c2ccccc2)c(Br)c(=O)[nH]1`, the Potency entry is “inactive”.

On to `CC(C)(C)NCC(O)COc1cccc2c1C[C@H](O)[C@H](O)C2` (stereo not given in full), for which the Potency entry was “inactive”.

As for `O=C1C(=O)c2ccccc2C(O)=C1C1CCC(c2ccc(Cl)cc2)CC1` (stereo not given), the Potency entry was “inactive”.

Take `NS(=O)(=O)Cc1noc2ccccc12`: the Potency entry is “inactive”.

As for `NC(=O)C1(N2CCCCC2)CCN(CCCC(=O)c2ccc(F)cc2)CC1`, the Potency entry was “inactive”.

A further assay deals with Cytochrome P450 2C9 (Homo sapiens) (UniProt P11712). In words: Cytochrome P450 family 2 subfamily C member 9 (CYP2C9) small molecule antagonists: luciferase biochemical (cell-free) qHTS assay (AID 1645842). Also: nearly all actives have a fitted effect of over 55% in size. Also: potency is read from the fitted curve at half-maximal effect. The following applies: P450-Glo CYP2C9 enzyme assay, luciferin luminescence; series mostly up to 57.4 µM. The essentials:
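P450-Glo CYP2C9 system: proluciferin substrate with enzyme in mix containing 0.4% BSA, 10 min at room temperature, then NADPH regeneration solution added and incubated 1 h at 37C. Detection reagent stopped reaction; luminescence read after 20 min as RLU.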
On to `CCN1/C(=C/C=C/c2sc3ccccc3[n+]2CC)Sc2ccccc21`, for which the Potency was 9.52 µM (active).

Consider `CC(=O)OCC1=C(C(=O)O)N2C(=O)[C@@H](NC(=O)CSc3ccncc3)[C@H]2SC1`, for which the Potency is 11 µM (active).

Take `C=CCN1CCc2nc(N)sc2CC1`: the Potency entry was “inactive”.

Turning to `COc1cc(N)c(Cl)cc1C(=O)NC1CCN(Cc2ccccc2)CC1`, the Potency entry is “inactive”.

In the case of `CCN1CCCC(OC(=O)C(c2ccccc2)c2ccccc2)C1` (stereo not given), the Potency entry was “inactive”.

As for `CC(=O)NC(=O)c1ccccc1O`, the Potency entry is “inactive”.

Regarding `Cc1nc(-c2ccc(Cl)cc2)oc1COC(C)(C)C(=O)O`, the Potency entry was “inactive”.

For the molecule `O=C1C(CCS(=O)c2ccccc2)C(=O)N(c2ccccc2)N1c1ccccc1` (stereo not given), the Potency was 3.09 µM (active).

On to `CC(C)[N+](C)(C)CC(O)COc1cccc2ccccc12` (stereo not given), for which the Potency result is “inactive”.

On to `CC(C)(Cc1c[nH]c2ccccc12)NCC(O)COc1ccccc1C#N` (stereo not given), for which the Potency entry is “inactive”.

With `CN1CCN(c2c(F)cc3c(=O)c(C(=O)O)cn4c3c2SCC4)CC1`, the Potency result is “inactive”.

As to `Nc1nc(-c2ccccc2)c(Br)c(=O)[nH]1`, the Potency result was “inactive”.

As for `N#C/C(=C1\SCC(c2ccccc2Cl)S1)n1ccnc1` (stereo not given), the Potency is 1.55 µM (active).

Regarding `CO[C@]12C[C@@H](COC(=O)c3cncc(Br)c3)CN(C)[C@@H]1Cc1cn(C)c3cccc2c13`, the Potency entry was “inactive”.

Take `COc1cc(C(=S)N2CCOCC2)ccc1O`: the Potency entry was “inactive”.

As to `CCOC(=O)c1c(N)sc2c1CCN(Cc1ccccc1)C2`, the Potency was 8.71 µM (active).

Consider `CCCCOC(=O)CC(CC(=O)OCCCC)(OC(C)=O)C(=O)OCCCC`, for which the Potency was 1.74 µM (active).

Consider `CC(C)Cn1cnc2c1c(=O)n(C)c(=O)n2C`, for which the Potency entry is “inactive”.

Regarding `CCOc1cc(OCC)c(C(=O)CCC(=O)O)cc1OCC`, the Potency entry was “inactive”.

In the case of `CCc1cc(Cl)c(OC)c(C(=O)NC[C@@H]2CCCN2CC)c1O`, the Potency result was “inactive”.

Regarding `CN(CCCN1c2ccccc2CCc2ccccc21)CC(=O)c1ccc(Cl)cc1`, the Potency was 12.1 µM (active).

For the molecule `CC(=C(CCOC(=O)C(C)C)SSC(CCOC(=O)C(C)C)=C(C)N(C=O)Cc1cnc(C)nc1N)N(C=O)Cc1cnc(C)nc1N`, the Potency result was “inactive”.

As to `NCc1ccccc1Sc1ccccc1CO`, the Potency was 15.5 µM (active).

On to `NC(=O)c1ccccc1O`, for which the Potency result was “inactive”.

For `COc1cc(O)c(C(=O)c2ccccc2)cc1S(=O)(=O)O`, the Potency result was “inactive”.

Turning to `O=C1C(=O)c2ccccc2C(O)=C1C1CCC(c2ccc(Cl)cc2)CC1` (stereo not given), the Potency entry is “inactive”.

As to `NCCNc1cccc2ccccc12`, the Potency was 24.5 µM (active).

`COc1ccc(S(=O)(=O)N2c3ccc(Cl)cc3[C@@](O)(c3ccccc3Cl)[C@H]2C(=O)N2CCC[C@@H]2C(N)=O)cc1OC`: the Potency is 15.5 µM (active).

Regarding `NS(=O)(=O)Cc1noc2ccccc12`, the Potency result is “inactive”.

As to `NC(=O)C1(N2CCCCC2)CCN(CCCC(=O)c2ccc(F)cc2)CC1`, the Potency result is “inactive”.
